Experimental data as given in PubChem BioAssay AID743279 (National Center for Advancing Translational Sciences (NCATS), 2014).
In all, about 360,000 compounds went through this assay and about 17,000 (4.7%) were called active. Roughly 5% stayed inconclusive and do not appear here. Rule as the data show it: active = activity change below about -50%; inconclusive = mostly about -30% to -49%; inactive = weaker than that. The sample as a whole holds a higher share of actives than the screen did.
% is scaled to controls: 0 for no effect and ±100 for the full control effect.

Assay: qHTS for Inhibitors of Inflammasome Signaling: IL-1-beta AlphaLISA Primary Screen
Settings: THP-1 LPS/ATP IL-1B secretion, 16 h; at 57.5 µM, stronger effect = lower value
Summary of the method: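 Secreted IL-1B measured by AlphaLISA bead assay after 16 h compound exposure of THP-1 cells; compounds (final up to 57.5 uM) added 1 h before LPS (250 ng/mL) and ATP (1.25 mM) stimulation; lower signal means less secretion.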
In the case of C#CCOCCOCCOCCNc1nc(N2CCN(C(=O)Cn3cc(CCO)nn3)CC2)nc(N2CCN(C(=O)Cn3cc(CCCN=C(N)N)nn3)CC2)n1, the activity change is reported as 12.6% (inactive). For O=C(NCC1CCCO1)c1ccc2ccccc2n1 (stereo not drawn), the activity change was 3.35% (inactive). In the case of CO/N=C(\N)c1ccc([N+](=O)[O-])cc1, the activity change is reported as -10.8% (inactive). For Cc1cccc(C)c1NC(=O)N1CC(C)OC(C)C1 (stereo not drawn), the activity change was -6.92% (inactive). With O=C(NC(=S)NC1CCCCC1)c1ccc(Cl)cc1 the activity change was -21% (inactive). With Cc1c(NC(=O)CSc2cccc3cccnc23)c(=O)n(-c2ccccc2)n1C the activity change was -96.5% (active). With CCOC(=O)C1=CCC(c2ccc(F)cc2)N(S(=O)(=O)c2ccc(C)cc2)C1 (stereo not drawn) the activity change was 30.7% (inactive). For COc1ccc(-n2cc(CNC3CCOCC3)c(-c3cccc(F)c3)n2)cc1, the activity change was -66.6% (active). With Cn1nc(C(=O)OCC(=O)N(Cc2ccccc2)C(C)(C)C)c2ccccc2c1=O the activity change was 10.9% (inactive). For C=CCn1c(=O)n(C)c2c(=O)n(C)c(=O)n(C)c21, the activity change was -2.57% (inactive). For O=C1N(c2ccc(Cl)cc2)C(c2ccc(Cl)cc2)N2CCCN12 (stereo not drawn), the activity change was -5.15% (inactive). In the case of O=C(O)C(=Cc1ccc([N+](=O)[O-])cc1)CCc1ccccc1, the activity change is reported as 0.991% (inactive). For CNC(=O)/C(C#N)=C/c1c(F)cccc1Cl, the activity change was -84.3% (active). For CC(C)C[C@H]1CNC(=O)C(=O)N1C[C@@H]1CCCN1C[C@H](Cc1ccccc1)N1C[C@H](CC(C)C)N(CC2CCCCCC2)C(=O)C1=O, the activity change was 0% (inactive). For O=C(NC(Cc1ccccc1)C(=O)N1CCCC(C(F)(F)F)C1)c1ccccc1 (stereo not drawn), the activity change was 1.82% (inactive). For CCOC(=O)C1CCN(C(=O)c2ccc3c(=O)n4nc(Nc5ccccc5CC)sc4nc3c2)CC1, the activity change was -8.29% (inactive). In the case of COc1cccc(C(=O)Nc2ccc(N3CCN(C(=O)c4ccco4)CC3)cc2)c1, the activity change is reported as -73.8% (active). In the case of Cc1ccc(CN(C)C[C@@H]2OCc3cnnn3CCCC(=O)N([C@@H](C)CO)C[C@H]2C)cc1, the activity change is reported as 13.2% (inactive). In the case of COc1ccc(CN(C)C(=O)Cc2ccsc2)c(OC)c1OC, the activity change is reported as 40.4% (inactive). In the case of CC(=O)N1CCN(C(=O)c2cc(-c3ccc(C)o3)nc3ccccc23)CC1, the activity change is reported as 23.1% (inactive). With COc1ccc(NS(=O)(=O)c2cc(NC(=O)CC(=O)c3ccc([N+](=O)[O-])cc3)ccc2C)cc1 the activity change was -19.6% (inactive). For COc1cc(/C=C/C2=CC(C)(C)NC(=S)N2)cc(OC)c1OC, the activity change was -71.3% (active). In the case of O=C(O)CSc1nccc2ccccc12, the activity change is reported as -61.2% (active). For CC1CCCCC12NC(=O)N(CC(=O)OCC(=O)NCc1ccc(F)cc1)C2=O (stereo not drawn), the activity change was 28% (inactive). For COc1cccc2sc(N(CCCN(C)C)C(=O)CCS(=O)(=O)c3ccccc3)nc12, the activity change was -103% (active). With Cc1cccc(-c2cnc(C(O)c3cc(C)cc(C)c3)[nH]2)c1 (stereo not drawn) the activity change was -1.76% (inactive). For CC1(C(=O)NS(=O)(=O)c2ccccc2)CCN1C(=O)C1CCCCC1 (stereo not drawn), the activity change was 25.7% (inactive). For CC[C@]12c3[nH]c4cc(CCC(=O)N(C)C)ccc4c3CCN1C(=O)[C@@H](CC(=O)NCCCN(C)C)C[C@@H]2C(=O)N1CCN(C(=O)c2ccco2)CC1, the activity change was 0% (inactive). For CCOC(=O)CNC(=O)N1c2ccccc2Sc2ccccc21, the activity change was -21% (inactive). In the case of O=C(NN=Cc1ccc(N2CCOCC2)cc1)c1cc2ccccc2cc1O, the activity change is reported as -24% (inactive). For CSc1nnc(NC(=O)c2nc(S(=O)(=O)Cc3ccc(C)cc3)ncc2Cl)s1, the activity change was -105% (active). With CC(=O)Nc1ccc(NC(=O)COC(=O)c2ccccc2C(=O)c2ccccc2)cc1 the activity change was -29.6% (inactive). For c1ccc(Cc2ccc(OCCn3ccnc3)cc2)cc1, the activity change was -57.5% (active). With CC(C)(C)NCC(O)COc1cccc2[nH]c(=O)[nH]c12 (stereo not drawn) the activity change was 4.98% (inactive). In the case of CCN(C[C@H]1N[C@@](CC)(C(=O)OC)[C@H]2C(=O)N(Cc3ccccc3)C(=O)[C@@H]12)S(=O)(=O)c1ccccc1, the activity change is reported as -2.92% (inactive). For NC(=S)NN=C1CCCC(C(F)(F)F)C1 (stereo not drawn), the activity change was 4.88% (inactive). With C[C@H]1CN([C@@H](C)CO)C(=O)CCCn2cc(nn2)CO[C@@H]1CN(C)C(=O)Nc1ccccc1 the activity change was -2.98% (inactive). For COC(=O)c1ccc(CSc2nnc(N)s2)o1, the activity change was -16.4% (inactive). With O=C(NCc1cccnc1)c1cccc(-c2cc3ccccc3oc2=O)c1 the activity change was -3.38% (inactive). For c1ccc2c(c1)CSc1sccc1C2=C1CCNCC1, the activity change was -57.8% (active). With CCCN(CC(=O)Nc1ccccc1C)C(=O)c1ccc(OCC(=O)N2CCOCC2)c(OCC)c1 the activity change was -6.14% (inactive). With CN1CCN(C(=O)c2ccc(-c3ccc(Br)cc3)o2)CC1 the activity change was -71.3% (active). With NS(=O)(=O)c1ccc(CNC(=O)c2cccc(Oc3ccccc3)c2)cc1 the activity change was -74.2% (active). In the case of O=C(NCCS(=O)(=O)N1CCN(c2ccccc2)CC1)c1cc(=O)c2ccccc2o1, the activity change is reported as -1.79% (inactive). In the case of CC(CO)N1CCS(=O)(=O)CC1 (stereo not drawn), the activity change is reported as 19.8% (inactive). For Clc1ccc(-c2cc(-c3ccccn3)on2)c(Cl)c1, the activity change was 0% (inactive). With COc1ccccc1-c1nnc(-c2ccc(F)cc2)o1 the activity change was 6.31% (inactive). For C[C@@H]1CN([C@@H](C)CO)C(=O)CCCn2cc(nn2)CO[C@H]1CN(C)S(=O)(=O)c1ccc(-n2cccn2)cc1, the activity change was -5.6% (inactive). For CCCc1nc2c3ccccc3ccn2c1Cc1ccccc1C(F)(F)F, the activity change was 17.7% (inactive). For COc1ccccc1CNC(=O)COC(=O)CNS(=O)(=O)c1ccc(NC(C)=O)cc1, the activity change was 32.4% (inactive). In the case of O=C1CC(c2ccccc2)=NN1c1ccc([N+](=O)[O-])cc1, the activity change is reported as -62.7% (active). With CCc1ccccc1NC(=O)CSc1nnc([C@@H](NC(=O)OC(C)(C)C)C(C)C)o1 the activity change was 11.8% (inactive). In the case of Cc1ccc(Nc2ccccc2N)cc1, the activity change is reported as -70% (active). For C=CCn1c(=N)n(CC(O)COc2ccc(OC)cc2)c2ccccc21 (stereo not drawn), the activity change was -22.5% (inactive). In the case of COc1ccc(-c2ccc(CNCCCN3CCOCC3)o2)cc1Cl, the activity change is reported as -66% (active). In the case of O=C(NC1CCCCC1)c1ccc(-c2ccc(Cl)cc2)o1, the activity change is reported as -76.5% (active). With Cc1nc2c(OCC(=O)C(C)(C)C)cccn2c1N(C)Cc1cccs1 the activity change was -25.2% (inactive). For O=C(Nc1ccc(F)cc1)N1CCCC(c2nc3c(nnn3Cc3ccccc3Cl)c(=O)[nH]2)C1 (stereo not drawn), the activity change was -15.2% (inactive). For CCn1c(SCC(=O)Nc2nc(C)cs2)nnc1C(C)NC(=O)c1ccccc1 (stereo not drawn), the activity change was -6.67% (inactive). In the case of CCCNC(=O)C[C@@H]1CC[C@@H]2[C@H](COC[C@H](O)CN2C(=O)c2cc(Cl)cc(Cl)c2)O1, the activity change is reported as 35% (inactive). With O=C(Nc1ccccc1C(=O)N1CCOCC1)c1ccc(Cl)cc1 the activity change was 12.7% (inactive). In the case of S=C(Nc1ccc(Cl)cc1Cl)N1CCCC1, the activity change is reported as -2.45% (inactive). For COC(=O)c1ccc(N2CCOCC2)c(NC(=O)c2ccc3c(c2)OCCO3)c1, the activity change was 18.4% (inactive). With COC(=O)[C@]12CCCCC=C1N(Cc1ccco1)C(=O)[C@H](CC(=O)NCC1CCCCC1)C2 the activity change was -8.27% (inactive). For Cc1cccc(NC(=O)COC(=O)CCc2ccccc2)c1C, the activity change was 5.72% (inactive). For CN(C)S(=O)(=O)c1cccc(NC(=O)Cc2ccsc2)c1, the activity change was 19.3% (inactive). For CCOC(=O)CSc1nc(N2CCOCC2)c2c(c1C#N)CC(C(C)C)OC2 (stereo not drawn), the activity change was 56.1% (inactive). In the case of CC(=O)OC1CCC2C3CCC4=C(CC(F)C(=O)C4)C3CCC12C (stereo not drawn), the activity change is reported as 5.77% (inactive). For CCN(CC)CCn1c2c(c(SCC(=O)Nc3nc4ccccc4s3)nc1=O)CCCC2, the activity change was -96.2% (active). For COc1ccc(CCc2nnc(CCC(=O)NCc3cnn(-c4ccccc4C)c3)o2)cc1, the activity change was 0% (inactive). With CC(C)(CNCC(O)c1ccccc1)N1CCOCC1 (stereo not drawn) the activity change was -7.93% (inactive). In the case of C[C@H]1Cn2cnc(C(=O)N[C@@H](Cc3c[nH]c4ccccc34)C(=O)OC(C)(C)C)c2C(=O)N1, the activity change is reported as 33.4% (inactive). For Cc1ccc(S(=O)(=O)N2CCOCC2)cc1NC(=O)COC(=O)c1cnccn1, the activity change was 2.75% (inactive). With Cc1ccc(N2CCN(c3ccc(C)cc3)C2c2ccccn2)cc1 the activity change was -6.85% (inactive). For CCOC(=O)C(NC(=O)CC(C)C)(Nc1sc2c(c1C(N)=O)CCCC2)C(F)(F)F (stereo not drawn), the activity change was “inactive”. With COc1ccc(CCn2c(=N)c(C(=O)NCC3CCCO3)cc3c(=O)n4cccc(C)c4nc32)cc1OC (stereo not drawn) the activity change was -11.6% (inactive). With C[N+](C)(C)CCNC(=O)c1c[nH]c2ccccc12 the activity change was 24.4% (inactive). For Cc1cc(OC(=O)c2ccccc2)c([N+](=O)[O-])c(=O)[nH]1, the activity change was -9.86% (inactive). For C[C@@H]1C(c2ccc(F)cc2)=NN(c2ccc(Br)cc2)[C@H]1C(=O)N1CCOC1=O, the activity change was -54.4% (active). For CCCOc1ccc(NC(=O)C2CCCNC2=O)cc1 (stereo not drawn), the activity change was -6.06% (inactive). In the case of CN(CC(=O)Nc1cccc(F)c1)C(=O)CC1CCCC1, the activity change is reported as 0.0851% (inactive). For Nc1ccc(C(=O)N2CCN(S(=O)(=O)c3ccc(Cl)cc3)CC2)cc1[N+](=O)[O-], the activity change was -21.1% (inactive). In the case of NC(c1csc(NC(=O)Nc2ccccc2Oc2ccccc2)n1)c1ccccc1Cl (stereo not drawn), the activity change is reported as -71.7% (active). In the case of Nc1nnc(SCC(=O)Nc2ccc3nc(SCC(=O)Nc4ccccc4)sc3c2)s1, the activity change is reported as -29.4% (inactive). With C[C@H]1NS(=O)(=O)c2cc(Cl)ccc2O[C@@H]1c1ccccc1 the activity change was 51.9% (inactive). With C[C@@H](NC(=O)OC(C)(C)C)c1nnc(S(=O)(=O)Cc2ccccc2)o1 the activity change was -70.3% (active). For O=C1C2C3C=CC(C3)C2C(=O)N1c1ncc([N+](=O)[O-])s1 (stereo not drawn), the activity change was 6.51% (inactive). With CCN(CC)CCCN=C(N)N the activity change was -17.5% (inactive).
